Screens from PubChem BioAssay.
USP30 block – human USP30 deubiquitinase inhibition. inhibition, % at 25 µM. Q70CQ3. purified USP30, Ub-rhodamine cleavage fluorescence. actives 5.3% (n = 47,000)
USP10 inh – human USP10 deubiquitinase inhibition | Q14694 | purified USP10, Ub-rhodamine fluorescence, 60 min | inhibition, % at 20 µM | actives 1.1% (n = 47,000) | AID 1645856
USP17 block – human USP17-like deubiquitinase inhibition. A8MUK1. purified USP17, Ub-rhodamine cleavage fluorescence, 3 h. inhibition, % at 50 µM. actives 6.5% (n = 47,000). AID 1645855
USP8 block – human USP8 deubiquitinase inhibition | inhibition, % at 20 µM | actives 4.2% (n = 47,000) | P40818 | purified USP8, Ub-rhodamine cleavage fluorescence, 30 min
USP28 block – human USP28 deubiquitinase inhibition. purified USP28, Ub-rhodamine cleavage fluorescence, 30 min. inhibition, % at 25 µM. actives 3% (n = 47,000)
USP7 inh – blocks human USP7 ubiquitin-rhodamine cleavage; Q93009; purified USP7, Ub-rhodamine cleavage fluorescence; inhibition, % at 20 µM; actives 0.3% (n = 47,000); AID 1645854
Active calls of the source: *. Sampled rows, rich in hits. Any-hit rate of the full collection: about 13%. No stated cut-off is given here; in the data, active means inhibition above about 30%; inactive means the rest.

Screening COc1ccccc1C1CCN(Cc2c(C)[nH]c3ccccc23)CC1 returned USP30 block 31*, USP10 inh -4, USP17 block 0, USP8 block -7, USP28 block 16 and USP7 inh 5.
For Cc1nn(-c2ccccc2)c2[nH]c(=O)c(CNCC3CCCO3)cc12 (centres undefined) the results were USP30 block -18, USP10 inh 3, USP17 block 9, USP8 block 2, USP28 block -4 and USP7 inh 6.
CC(C)Cc1cc(-c2nnc3sc(-c4ccco4)nn23)n[nH]1 was read as USP30 block -3, USP10 inh 10, USP17 block 73*, USP8 block 35*, USP28 block 39* and USP7 inh 7.
Screening COc1cc(CN2CCN(Cc3c[nH]c4ccccc34)CC2)cc(OC)c1OC returned USP30 block -26, USP10 inh -9, USP17 block -32, USP8 block -88, USP28 block -33 and USP7 inh -1.
Screening COc1ccc(NS(=O)(=O)c2cc(NC(=O)/C=C/c3ccco3)ccc2N2CCCC2)cc1 returned USP30 block 55*, USP10 inh 17, USP17 block 75*, USP8 block 76*, USP28 block 57* and USP7 inh 13.
`COc1ccc(-n2nnc(C(=O)Nc3cccc(Cl)c3)c2C)cc1` gave USP30 block 12, USP10 inh 4, USP17 block 5, USP8 block 8, USP28 block 8 and USP7 inh 4.
`O=C(Cc1ccccc1)NCc1nc2ccccc2[nH]1` gave USP30 block -14, USP10 inh -1, USP17 block -3, USP8 block -1, USP28 block 0 and USP7 inh 1.
O=C(Cn1nnc(-c2ccc(F)cc2)n1)NCCc1ccccc1 was read as USP30 block 2, USP10 inh 4, USP17 block 74*, USP8 block 4 and USP28 block 4.
`Cc1nc2ccc(NC(=O)/C=C/c3cn(-c4ccccc4)nc3-c3cccnc3)cc2s1` gave USP30 block 11, USP10 inh 0, USP17 block -10, USP8 block 38*, USP28 block 5 and USP7 inh 13.
Screening CCS(=O)(=O)N1CCCc2cc(C(=O)Nc3ccccc3OC)ccc21 returned USP30 block 13, USP10 inh 0, USP17 block 17, USP8 block 20, USP28 block 9 and USP7 inh 2.
CC1CCN(c2cc(-n3cnc(C(=O)N4CCCCC4)c3)ncn2)CC1 was read as USP30 block -4, USP10 inh 0, USP17 block -3, USP8 block 0, USP28 block 51* and USP7 inh -10.
`CN1C(=O)N(CC(=O)N2CCCC2c2cncc(-n3ccnc3)n2)C(=O)C12CCCCC2` (centres undefined) gave USP30 block 17, USP10 inh 0, USP17 block 11, USP8 block 36*, USP28 block 6 and USP7 inh -1.
Screening Cc1ccc(Cl)cc1NC(=O)CSc1ncnc2c1oc1ccccc12 returned USP30 block 5, USP10 inh 2, USP17 block 31*, USP8 block 4, USP28 block 5 and USP7 inh 3.
For Cc1ccnc(N2CCCC(C(=O)Nc3ccc(CN4CCOCC4)cc3)C2)n1 (centres undefined) the results were USP30 block 6, USP10 inh -4, USP17 block 4, USP8 block 7, USP28 block 7 and USP7 inh 2.
`Cc1cc(=O)n(CC(=O)Nc2ccccc2F)c(Nc2ccc(F)cc2)n1` gave USP30 block 83*, USP10 inh 20, USP17 block 44*, USP8 block 8, USP28 block 39* and USP7 inh -2.
For COC[C@H]1CCCN1C(=O)CC[C@H]1CNC(=O)[C@@H]2[C@@H](CCN2C(C)C)N1C the results were USP30 block 2, USP10 inh 1, USP17 block -42, USP8 block 41*, USP28 block 28 and USP7 inh -1.
